Data as given in PubChem BioAssay (Tox21).
Results filed as inconclusive are left out. Where a call stands in place of a potency, no number is given. A structure can be active in one record and inactive in another. Active and inactive are the calls of the source. The call rests on the fitted dose curve; in most records, active means well fitted cell-killing curve with a large enough effect in the repeat runs; inconclusive means weak or mixed curves, or effect the other way; inactive means flat fitted curve, though single readings scatter.

Assay: Human pregnane X receptor (PXR) small molecule agonists, qHTS cell viability counter screen (AID 1346977); further: nearly all actives have a fitted effect of over 50% in size
Conditions: PXR-Luc HepG2 viability, CellTiter-Fluor, 24 h; series mostly up to 92.4 µM
Excerpt: U.S. Tox21 Program National Center for Advancing Translational Sciences [NCATS] NIH Chemical Genomics Center [NCGC] U.S. Environmental Protection Agency [EPA] National Institutes of Environmental Health Sciences [NIEHS] National Toxicology Program [NTP] U.S. Food and Drug Administration [FDA] Tox21 Assay Overview: The human pregnane X receptor (hPXR) regulates the expression of several drug metabolizing enzymes and induction of these proteins is a major mechanism for developing drug resistance in cancer. One such key enzyme catalyzing the drug metabolism is cytochrome P450 3A4 (CYP3A4). Changes in CYP3A4 expression affect drug metabolism, thereby reducing the therapeutic efficacy and altering toxicological response to a drug and which finally causes adverse drug interaction. To screen Tox21 libraries for compounds that activate hPXR-mediated CYP3A4 gene expression, PXR-Luc HepG2 cells were used. Also cytotoxicity of the compounds was tested in parallel by measuring the cell viability using CellTiter-Fluor assay system in the same wells.
Tox21 Assay Protocol Summary: PXR-Luc HepG2 cells were dispensed at 2,000 per well in 5uL of assay medium containing 5% charcoal-stripped FBS into white solid bottom 1536-well plates (Corning Life Sciences, Corning, NY) using a Multidrop Combi (Thermo Scientific, Waltham, MA) dispenser. The assay plates were incubated at 37 C and 5% CO2 for 5hr, and then 23nL of compounds dissolved in DMSO and positive control were transferred using a Pintool station (Wako, San Diego, CA). The assay plates were incubated at 37C and 5% CO2 for 24hr. For cytotoxicity read, after 23hr incubation at 37C, 1uL CellTiter-Fluor reagent (Promega Corporation, Madison, WI) was added to each well of the assay plates using Flying Reagent Dispenser (FRD, Aurora Discovery, San Diego, CA). After 1hr incubation at 37C and 5% CO2, the fluorescence signal was quantified using a ViewLux plate reader (PerkinElmer, Shelton, CT).
Potency means the concentration at half of the fitted maximal effect.

Question: For `CC(C)(C)C(O)(CCc1ccc(Cl)cc1)Cn1cncn1` (stereo not given), which Potency is on record?
Answer: Its Potency is “inactive”.

Question: Which Potency does the source give for `C#CCN(C)[C@H](C)Cc1ccccc1` here?
Answer: The Potency was “inactive”.

Question: For `COC(=O)c1ccccc1N`, which Potency is on record?
Answer: Its Potency is “inactive”.

Question: For `O=S(=O)(c1ccc(O)cc1)c1ccc(O)cc1`, which Potency is on record?
Answer: Its Potency is “inactive”.

Question: For `CNC(=O)Oc1ccccc1OC(C)C`, which Potency is on record?
Answer: Its Potency is “inactive”.

Question: For `[N-]=[N+]=[N-]`, which Potency is on record?
Answer: The Potency was “inactive”.

Question: With `Oc1ccccc1Cl` as the molecule, how does the Potency read?
Answer: Its Potency is “inactive”.

Question: For `O=c1ccc(=O)[nH][nH]1`, which Potency is on record?
Answer: Its Potency is “inactive”.

Question: Which Potency does the source give for `CCc1cccc(C)c1N(C(=O)CCl)C(C)COC` (stereo not given) here?
Answer: Its Potency is “inactive”.

Question: Which Potency does the source give for `ClCCBr` here?
Answer: The Potency was “inactive”.

Question: For `Nc1c(Cl)c(Cl)nc(C(=O)O)c1Cl`, which Potency is on record?
Answer: The Potency was “inactive”.

Question: With `CCOP(OCC)OCC` as the molecule, how does the Potency read?
Answer: Its Potency is “inactive”.

Question: For `CN=C=S`, which Potency is on record?
Answer: The Potency was “inactive”.

Question: For `Cn1cc(-c2ccccc2)c(=O)c(-c2cccc(C(F)(F)F)c2)c1`, which Potency is on record?
Answer: Its Potency is “inactive”.

Question: With `CCCN(CCC)c1c([N+](=O)[O-])cc(C(F)(F)F)cc1[N+](=O)[O-]` as the molecule, how does the Potency read?
Answer: Its Potency is “inactive”.

Question: With `CCNc1nc(NC(C)C)nc(SC)n1` as the molecule, how does the Potency read?
Answer: Its Potency is “inactive”.

Question: Which Potency does the source give for `c1ccc2c(c1)Oc1ccccc1O2` here?
Answer: The Potency was “inactive”.

Question: With `CCCCN(CCCC)SN(C)C(=O)Oc1cccc2c1OC(C)(C)C2` as the molecule, how does the Potency read?
Answer: Its Potency is “inactive”.

Question: Which Potency does the source give for `NCC(O)c1ccc(O)cc1` (stereo not given) here?
Answer: Its Potency is “inactive”.

Question: With `O=NN1CCCC1` as the molecule, how does the Potency read?
Answer: The Potency was “inactive”.

Question: With `CC(C)NC(=O)N1CC(=O)N(c2cc(Cl)cc(Cl)c2)C1=O` as the molecule, how does the Potency read?
Answer: The Potency was 50.1 µM (active) and inactive.

Question: With `CC(Oc1ccc(Cl)cc1Cl)C(=O)O` (stereo not given) as the molecule, how does the Potency read?
Answer: Its Potency is “inactive”.

Question: With `Clc1ccccc1Cl` as the molecule, how does the Potency read?
Answer: The Potency was “inactive”.

Question: For `C#CC(C)(C)NC(=O)c1cc(Cl)cc(Cl)c1`, which Potency is on record?
Answer: The Potency was “inactive”.

Question: For `O=[N+]([O-])c1ccccc1`, which Potency is on record?
Answer: The Potency was “inactive”.

Question: For `CC(C)(Cl)Cl`, which Potency is on record?
Answer: Its Potency is “inactive”.

Question: With `Nc1ccc(Br)cc1` as the molecule, how does the Potency read?
Answer: The Potency was “inactive”.

Question: Which Potency does the source give for `CC(C)(C)OOC(C)(C)C` here?
Answer: The Potency was “inactive”.

Question: Which Potency does the source give for `C1CC2OC2CC1C1CO1` (stereo not given) here?
Answer: The Potency was “inactive”.

Question: For `CCCCOC(=O)c1ccccc1C(=O)OCCCC`, which Potency is on record?
Answer: The Potency was “inactive”.

Question: With `C[C@]12CC[C@H]3[C@@H](CC[C@@]45O[C@@H]4C(O)=C(C#N)C[C@]35C)[C@@H]1CC[C@@H]2O` as the molecule, how does the Potency read?
Answer: The Potency was “inactive”.

Question: With `O=NN1CCCCCCC1` as the molecule, how does the Potency read?
Answer: The Potency was “inactive”.

Question: With `Cc1cc(-c2cc(C)c(N)c(C)c2)cc(C)c1N` as the molecule, how does the Potency read?
Answer: The Potency was “inactive”.

Question: For `CCOC(=O)c1ccccc1C(=O)OCC`, which Potency is on record?
Answer: The Potency was “inactive”.

Question: Which Potency does the source give for `O=C(O)c1ccccn1` here?
Answer: The Potency was “inactive”.

Question: Which Potency does the source give for `C=C(C)CCl` here?
Answer: The Potency was “inactive”.

Question: Which Potency does the source give for `Cc1ccc([N+](=O)[O-])cc1C` here?
Answer: The Potency was “inactive”.

Question: For `CN1C(=O)CN=C(c2ccccc2)c2cc(Cl)ccc21`, which Potency is on record?
Answer: The Potency was “inactive”.

Question: With `CC(NC(C)(C)C)C(=O)c1cccc(Cl)c1` (stereo not given) as the molecule, how does the Potency read?
Answer: The Potency was “inactive”.

Question: For `BrCCBr`, which Potency is on record?
Answer: Its Potency is “inactive”.
